Source: PubChem BioAssay (EPA / NIEHS)
Records with an inconclusive call do not appear. Active and inactive are the calls of the source. Rule for the calls, unless noted: active = hit-call score of the fitted dose curve at least 0.9, where 1 is the maximum; inconclusive = response in the unintended direction; inactive = score below 0.9.

Legend:
[1] = target: Nuclear receptor subfamily 1 group I member 2 (Homo sapiens) (UniProt O75469); assay: NVS_NR_hPXR: NovaScreen (NVS) Nuclear Receptor Binding Assay for human Pregnane X Receptor (PXR) (AID 2283365);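 note: a drop in FRET signal versus DMSO baseline means the compound binds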
How it was run: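 Binding was measured by time-resolved fluorescence resonance energy transfer after a 2 h exposure of extracted human PXR protein without cells. Compounds were first tested at 25 uM in duplicate, with concentration series for actives; DMSO defined baseline.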

[2] = target: rat Androgen Receptor (AR), Ar (gene 24208) (UniProt P15207); assay: NVS_NR_rAR: NovaScreen (NVS) Nuclear Receptor Binding Assay for rat Androgen Receptor (AR) (AID 2283366)
How it was run: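 Cell-free radioligand binding on extracts of prostate from testosterone-pretreated rats, read by filter-based scintillation counting 18 h after dosing. Loss of bound signal fitted positively versus DMSO; primary screen in duplicate at 25 uM, actives followed up in concentration series.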

[3] = target: Peroxisome proliferator-activated receptor gamma (Homo sapiens) (UniProt P37231); assay: NVS_NR_hPPARg: NovaScreen (NVS) Nuclear Receptor Binding Assay for human Peroxisome Proliferator-activated Receptor gamma (PPARg) (AID 2283370)
How it was run: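 Fluorescence polarization measures competitive binding to extracted PPARg in a cell-free format. Reading is taken at 2 h; activity is signal loss relative to DMSO. Screening at 25 uM in duplicate preceded confirmatory dose series.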

[4] = target: human Norepinephrine Transporter (NET), SLC6A2 (gene 6530) (UniProt P23975); assay: NVS_TR_hNET: NovaScreen (NVS) Transporter Assay for human Norepinephrine Transporter (NET) (AID 2283377);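 for AC50: displacement of radioligand from human NET seen as loss of scintillation signal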
How it was run: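 Cell-free radioligand binding using CHO-derived membrane protein expressing human NET, read by filter scintillation counting 1 h after dosing; loss of signal vs DMSO. Initial duplicate screen at 25 uM, actives retested in concentration series.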

[5] = target: mouse Estrogen Receptor alpha (Era), Esr1 (gene 13982) (UniProt P19785); assay: NVS_NR_mERa: NovaScreen (NVS) Nuclear Receptor Binding Assay for mouse Estrogen Receptor alpha (Era) (AID 2283378);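 note: hit means loss of bound radioligand signal relative to DMSO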
How it was run: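 Test chemicals competed against a specific radioligand for binding to cell-free mouse Era. Duplicate wells at 25 uM were read 18 hours later by filter-based radiodetection, with loss of signal against DMSO scored as activity.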

[6] = target: Agonist Androgen Response Element (ARE), AR (gene 367) (UniProt P10275); assay: OT_AR_ARELUC_AG_1440: Odyssey Thera (OT) 24-hour CHO-K1 Luciferase Assay for Agonist Androgen Response Element (ARE) (AID 2283379)
How it was run: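 CHO-K1 cells carrying an ARE-driven luciferase reporter were exposed to compounds for 24 h. Luminescence was then read after adding a D-luciferin/ATP mix, and activity was scored as a gain in signal over DMSO vehicle.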

[7] = target: Estrogen receptor (Homo sapiens) (UniProt P03372); assay: OT_ERa_GFPERaERE_0480: Odyssey Thera (OT) 8-hour HeLa Transcription Induction Assay for Estrogen Receptor (AID 2283381; active = hit-call score of the fitted dose curve at least 0.9, where 1 is the maximum; inactive = score below 0.9)
How it was run: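 HeLa cells dosed with compound and imaged by fluorescence microscopy at 8 h; GFP induction from an ERE reporter quantified by high-content image analysis and fitted as gain of signal against DMSO baseline.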

[8] = target: Estrogen receptor (Homo sapiens) (UniProt P03372); assay: OT_ERa_GFPERaERE_0120: Odyssey Thera (OT) 2-hour HeLa Transcription Induction Assay for Estrogen Receptor (AID 2283382)
How it was run: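 HeLa cells were dosed with test chemical and read 2 hours later for GFP-ERα/ERE-linked fluorescent protein induction by fluorescence microscopy. Gain-of-signal was fitted relative to DMSO baseline, quantified by high content image analysis.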

[9] = target: Bile acid receptor (Homo sapiens) (UniProt Q96RI1); assay: OT_FXR_FXRSRC1_0480: Odyssey Thera (OT) 8-hour HEK293T Protein-Complementation Assay for Farnesoid X receptor/SRC-1 Co-activator (AID 2283383)
How it was run: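 HEK293T cells expressing FXR and SRC-1 fused to reporter fragments were dosed with compound for 8 h; fluorescence from the reconstituted reporter marked co-activator recruitment. Gain of signal was fitted against the DMSO baseline.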

[10] = tested on: rat Norepinephrine Transporter (NET), gene 83511; assay: NVS_TR_rNET: NovaScreen (NVS) Transporter Assay for rat Norepinephrine Transporter (NET) (AID 2283373)
How it was run: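 Rat forebrain membranes; radioligand binding measured by filter-based scintillation counting 1 hour after dosing. Loss of specific binding versus DMSO baseline scored; primary screen in duplicate at 25 uM, actives followed up in concentration series.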

[11] = target: Glucocorticoid receptor (Homo sapiens) (UniProt P04150); assay: NVS_NR_hGR: NovaScreen (NVS) Nuclear Receptor Binding Assay for human Glucocorticoid Receptor (GR) (AID 2283363);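 for AC50: activity is loss of specific radioligand binding signal relative to DMSO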
How it was run: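 Cell-free radioligand displacement assay on extracted human GR, read 16 h after dosing by filter-based scintillation counting. Screened in duplicate at 25 uM, then concentration series for actives; loss of signal versus DMSO baseline.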

[12] = target: guinea pig Sigma Receptor, Non-selective Binding, SIGMAR1 (gene 100135589) (UniProt Q60492); assay: NVS_OR_gSIGMA_NonSelective: NovaScreen (NVS) Nuclear Receptor Binding Assay for guinea pig Sigma Receptor, Non-selective Binding (AID 2283367)
How it was run: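 Radioligand displacement on guinea pig brain membranes, read by filter-based scintillation counting 1 h after dosing. Loss of signal versus DMSO; initial duplicate single-point screen at 25 uM, actives followed in concentration series.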

[13] = target: human Adenosine Transporter (Adot), SLC29A1 (gene 2030) (UniProt Q99808); assay: NVS_TR_hAdoT: NovaScreen (NVS) Transporter Assay for human Adenosine Transporter (Adot) (AID 2283368)
How it was run: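 U937-derived membranes, cell-free radioligand binding, filter scintillation 1 h after dosing. 25 uM duplicate screen; hits (e.g. 30% inhibition) run in concentration-response up to 50 uM; loss of signal versus DMSO.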

[14] = tested on: guinea pig Dopamine Transporter (DAT), gene 100714898; assay: NVS_TR_gDAT: NovaScreen (NVS) Transporter Assay for guinea pig Dopamine Transporter (DAT) (AID 2283369);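 note: active compounds lower bound radioligand signal relative to DMSO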
How it was run: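 Test chemicals were incubated 2 h with guinea pig striatal membranes and a radioligand; bound label was separated by filtration and counted. Screening ran at 25 uM, followed by concentration-response testing to a 50 uM maximum.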

[15] = target: Estrogen receptor beta (Homo sapiens) (UniProt Q92731); assay: OT_ER_ERbERb_1440: Odyssey Thera (OT) 24-hour HEK293T Protein-Complementation Assay for Estrogen Receptor-beta/-beta Homodimer (AID 2283380);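 note: scored as signal increase over DMSO baseline for both agonists and antagonists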
How it was run: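 HEK293T cells stably expressing ER beta LBD (aa 310-547) homodimer fragment-complementation reporter, dosed 24 h. Cells formaldehyde-fixed, Draq5-stained; gain in nuclear (agonist) or nuclear plus cytoplasmic (antagonist) fluorescence versus DMSO read by laser scanning cytometry.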

[16] = target: human Thyroid Receptor Alpha (TRa), THRA (gene 7067) (UniProt P10827); assay: NVS_NR_hTRa_Antagonist: NovaScreen (NVS) Nuclear Receptor Binding Assay for human Thyroid Receptor Alpha Antagonism (TRa) (AID 2283362)
How it was run: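 Chemicals were first screened in duplicate at 25 uM, then actives were retested in concentration series. Binding to the extracted receptor was measured 1 h after dosing by AlphaLISA chemiluminescence, with decreased signal versus DMSO scored as activity.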

[17] = target: rat Serotonin Transporter (SERT), Slc6a4 (gene 25553) (UniProt P31652); assay: NVS_TR_rSERT: NovaScreen (NVS) Transporter Assay for rat Serotonin Transporter (SERT) (AID 2283375)
How it was run: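 Steps: rat forebrain membranes dosed with chemical (25 uM duplicate primary; concentration series for actives); 1 h incubation; labelled ligand bound, filtered, counted by scintillation. Activity scored as signal loss vs DMSO.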

[18] = target: Bile acid receptor (Homo sapiens) (UniProt Q96RI1); assay: OT_FXR_FXRSRC1_1440: Odyssey Thera (OT) 24-hour HEK293T Protein-Complementation Assay for Farnesoid X receptor/SRC-1 Co-activator (AID 2283384)
How it was run: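 HEK293T cells were dosed with compound and read 24 h later by fluorescence intensity from protein-fragment complementation reporting FXR/SRC-1 co-activator interaction. Gain of signal was fitted relative to DMSO negative control as baseline.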

[19] = target: Retinoic acid receptor alpha (Homo sapiens) (UniProt P10276); assay: NVS_NR_hRARa_Agonist: NovaScreen (NVS) Nuclear Receptor Binding Assay for human Retinoic Acid Alpha Receptor Agonism (RAR) (AID 2283361)
How it was run: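 Cell-free TR-FRET binding readout with extracted receptor protein, read 2 hours after dosing; gain-of-signal fitted relative to DMSO. Screened in duplicate at 25 uM, actives then run in concentration-response.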

[20] = target: human Serotonin Transporter (SERT), SLC6A4 (gene 6532) (UniProt P31645); assay: NVS_TR_hSERT: NovaScreen (NVS) Transporter Assay for human Serotonin Transporter (SERT) (AID 2283372)
How it was run: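 Radioligand binding to native SERT in human platelet membranes, read by filter-based scintillation counting 1 h after dosing. Primary screen in duplicate at 25 uM; actives followed up in concentration series; loss of signal versus DMSO baseline.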

Measured: AC50

Chain of Agonist Androgen Response Element (ARE), AR (gene 367) (P10275 whole entry, looked up): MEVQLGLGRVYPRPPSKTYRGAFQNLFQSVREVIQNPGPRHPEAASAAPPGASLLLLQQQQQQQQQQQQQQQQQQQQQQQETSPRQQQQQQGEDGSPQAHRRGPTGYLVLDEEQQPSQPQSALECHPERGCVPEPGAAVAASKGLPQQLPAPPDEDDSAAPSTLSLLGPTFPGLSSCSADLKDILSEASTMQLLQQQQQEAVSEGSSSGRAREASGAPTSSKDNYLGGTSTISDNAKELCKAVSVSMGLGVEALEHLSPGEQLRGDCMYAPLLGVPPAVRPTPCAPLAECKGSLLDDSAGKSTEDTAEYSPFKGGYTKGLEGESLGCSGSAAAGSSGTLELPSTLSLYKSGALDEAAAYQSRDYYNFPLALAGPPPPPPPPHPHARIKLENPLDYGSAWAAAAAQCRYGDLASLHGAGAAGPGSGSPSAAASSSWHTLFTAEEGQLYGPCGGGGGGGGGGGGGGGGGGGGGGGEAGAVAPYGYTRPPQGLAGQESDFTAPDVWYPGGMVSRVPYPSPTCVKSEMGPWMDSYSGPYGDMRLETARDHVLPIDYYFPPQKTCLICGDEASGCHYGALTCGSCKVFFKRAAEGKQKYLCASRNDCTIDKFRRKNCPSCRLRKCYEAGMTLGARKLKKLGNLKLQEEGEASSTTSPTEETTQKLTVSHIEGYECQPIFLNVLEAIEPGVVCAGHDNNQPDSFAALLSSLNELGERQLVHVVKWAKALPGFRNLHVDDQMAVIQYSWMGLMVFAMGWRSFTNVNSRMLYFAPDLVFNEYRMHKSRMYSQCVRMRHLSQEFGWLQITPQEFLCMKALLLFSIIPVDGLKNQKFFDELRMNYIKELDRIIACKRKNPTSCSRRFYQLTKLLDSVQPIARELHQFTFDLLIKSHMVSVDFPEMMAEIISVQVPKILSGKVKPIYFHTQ
Chain of Estrogen receptor beta (Homo sapiens) (Q92731 whole entry, looked up, the tested form may be a part): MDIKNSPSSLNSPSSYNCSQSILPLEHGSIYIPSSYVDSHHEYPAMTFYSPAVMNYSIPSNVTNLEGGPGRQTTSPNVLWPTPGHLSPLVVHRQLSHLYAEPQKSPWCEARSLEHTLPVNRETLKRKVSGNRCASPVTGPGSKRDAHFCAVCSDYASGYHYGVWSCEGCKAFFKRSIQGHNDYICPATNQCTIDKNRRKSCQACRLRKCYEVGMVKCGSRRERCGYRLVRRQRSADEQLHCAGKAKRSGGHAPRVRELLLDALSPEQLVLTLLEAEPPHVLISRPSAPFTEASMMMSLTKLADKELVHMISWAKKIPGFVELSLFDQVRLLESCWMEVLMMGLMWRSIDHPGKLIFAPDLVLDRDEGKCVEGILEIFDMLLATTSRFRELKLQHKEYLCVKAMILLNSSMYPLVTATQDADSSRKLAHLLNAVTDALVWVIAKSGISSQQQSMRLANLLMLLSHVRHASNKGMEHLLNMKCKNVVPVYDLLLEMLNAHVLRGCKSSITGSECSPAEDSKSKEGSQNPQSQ
Chain of rat Serotonin Transporter (SERT), Slc6a4 (gene 25553) (P31652 whole entry, looked up): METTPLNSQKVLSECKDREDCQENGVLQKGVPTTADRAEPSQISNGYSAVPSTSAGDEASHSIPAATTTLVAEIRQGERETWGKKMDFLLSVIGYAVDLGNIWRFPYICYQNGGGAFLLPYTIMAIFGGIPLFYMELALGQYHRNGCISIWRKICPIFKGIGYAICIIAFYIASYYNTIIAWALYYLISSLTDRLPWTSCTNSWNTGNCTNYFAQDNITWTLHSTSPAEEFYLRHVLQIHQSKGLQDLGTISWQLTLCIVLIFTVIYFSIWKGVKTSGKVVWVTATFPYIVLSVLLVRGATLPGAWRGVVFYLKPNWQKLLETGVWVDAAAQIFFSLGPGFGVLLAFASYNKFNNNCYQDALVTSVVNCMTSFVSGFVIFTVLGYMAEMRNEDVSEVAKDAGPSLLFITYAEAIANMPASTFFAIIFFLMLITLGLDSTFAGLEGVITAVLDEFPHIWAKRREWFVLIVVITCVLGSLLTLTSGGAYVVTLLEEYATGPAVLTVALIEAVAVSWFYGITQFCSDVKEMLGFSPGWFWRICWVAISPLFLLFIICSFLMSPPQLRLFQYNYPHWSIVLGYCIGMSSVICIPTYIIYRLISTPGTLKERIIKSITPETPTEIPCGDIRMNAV
Chain of Bile acid receptor (Homo sapiens) (Q96RI1 whole entry, looked up, the tested form may be a part): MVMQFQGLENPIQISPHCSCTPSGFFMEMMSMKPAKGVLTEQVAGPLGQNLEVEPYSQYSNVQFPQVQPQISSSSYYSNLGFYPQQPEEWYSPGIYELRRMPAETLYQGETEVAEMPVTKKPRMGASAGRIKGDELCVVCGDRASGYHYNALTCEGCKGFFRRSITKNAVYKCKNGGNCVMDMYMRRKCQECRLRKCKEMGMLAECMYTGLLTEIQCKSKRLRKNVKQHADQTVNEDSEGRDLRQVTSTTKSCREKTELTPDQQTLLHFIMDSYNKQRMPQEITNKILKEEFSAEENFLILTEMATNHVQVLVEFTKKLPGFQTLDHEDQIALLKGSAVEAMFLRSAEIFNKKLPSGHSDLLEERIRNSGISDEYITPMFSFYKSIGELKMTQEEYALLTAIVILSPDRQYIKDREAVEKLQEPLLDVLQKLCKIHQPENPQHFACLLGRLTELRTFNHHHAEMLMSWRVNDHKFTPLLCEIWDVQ
Chain of Peroxisome proliferator-activated receptor gamma (Homo sapiens) (P37231 whole entry, looked up): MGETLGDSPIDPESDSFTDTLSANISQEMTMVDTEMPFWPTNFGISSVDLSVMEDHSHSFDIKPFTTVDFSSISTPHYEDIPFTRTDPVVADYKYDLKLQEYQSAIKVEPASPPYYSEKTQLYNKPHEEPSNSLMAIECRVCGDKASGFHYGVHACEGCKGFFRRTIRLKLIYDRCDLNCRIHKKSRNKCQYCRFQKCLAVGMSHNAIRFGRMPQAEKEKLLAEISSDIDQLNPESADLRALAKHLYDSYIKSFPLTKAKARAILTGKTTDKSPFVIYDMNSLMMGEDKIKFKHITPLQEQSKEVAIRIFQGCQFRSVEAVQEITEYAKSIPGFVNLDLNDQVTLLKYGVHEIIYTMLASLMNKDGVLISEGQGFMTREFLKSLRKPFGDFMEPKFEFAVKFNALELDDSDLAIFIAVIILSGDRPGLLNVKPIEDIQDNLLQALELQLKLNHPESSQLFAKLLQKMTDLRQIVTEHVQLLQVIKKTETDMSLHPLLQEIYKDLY
Chain of human Thyroid Receptor Alpha (TRa), THRA (gene 7067) (P10827 whole entry, looked up): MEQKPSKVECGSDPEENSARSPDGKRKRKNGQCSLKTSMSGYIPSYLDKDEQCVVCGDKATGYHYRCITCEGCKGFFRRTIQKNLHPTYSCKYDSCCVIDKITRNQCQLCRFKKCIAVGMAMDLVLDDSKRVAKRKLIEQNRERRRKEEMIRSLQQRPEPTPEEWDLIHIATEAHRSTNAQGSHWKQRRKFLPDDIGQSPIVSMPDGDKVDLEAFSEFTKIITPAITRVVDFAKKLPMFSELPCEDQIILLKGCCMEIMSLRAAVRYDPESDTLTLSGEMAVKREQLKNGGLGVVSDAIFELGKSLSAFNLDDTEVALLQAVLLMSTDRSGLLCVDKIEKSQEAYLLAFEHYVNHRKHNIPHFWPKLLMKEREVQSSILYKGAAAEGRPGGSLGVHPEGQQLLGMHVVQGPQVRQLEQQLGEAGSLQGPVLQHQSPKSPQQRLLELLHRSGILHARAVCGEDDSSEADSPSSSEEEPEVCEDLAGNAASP
Chain of Nuclear receptor subfamily 1 group I member 2 (Homo sapiens) (O75469 whole entry, looked up): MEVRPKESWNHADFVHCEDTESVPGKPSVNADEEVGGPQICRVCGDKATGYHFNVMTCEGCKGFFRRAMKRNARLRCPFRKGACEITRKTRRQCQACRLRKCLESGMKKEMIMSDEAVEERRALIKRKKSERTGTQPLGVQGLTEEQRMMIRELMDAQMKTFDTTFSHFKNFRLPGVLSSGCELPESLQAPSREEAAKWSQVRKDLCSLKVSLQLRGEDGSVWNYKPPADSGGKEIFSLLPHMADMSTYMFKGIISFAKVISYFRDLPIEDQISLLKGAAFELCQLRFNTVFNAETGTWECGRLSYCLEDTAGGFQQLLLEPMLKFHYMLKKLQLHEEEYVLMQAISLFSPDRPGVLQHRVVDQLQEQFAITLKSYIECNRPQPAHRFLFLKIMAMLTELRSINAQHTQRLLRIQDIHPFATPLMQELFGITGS
Chain of Estrogen receptor (Homo sapiens) (P03372 whole entry, looked up): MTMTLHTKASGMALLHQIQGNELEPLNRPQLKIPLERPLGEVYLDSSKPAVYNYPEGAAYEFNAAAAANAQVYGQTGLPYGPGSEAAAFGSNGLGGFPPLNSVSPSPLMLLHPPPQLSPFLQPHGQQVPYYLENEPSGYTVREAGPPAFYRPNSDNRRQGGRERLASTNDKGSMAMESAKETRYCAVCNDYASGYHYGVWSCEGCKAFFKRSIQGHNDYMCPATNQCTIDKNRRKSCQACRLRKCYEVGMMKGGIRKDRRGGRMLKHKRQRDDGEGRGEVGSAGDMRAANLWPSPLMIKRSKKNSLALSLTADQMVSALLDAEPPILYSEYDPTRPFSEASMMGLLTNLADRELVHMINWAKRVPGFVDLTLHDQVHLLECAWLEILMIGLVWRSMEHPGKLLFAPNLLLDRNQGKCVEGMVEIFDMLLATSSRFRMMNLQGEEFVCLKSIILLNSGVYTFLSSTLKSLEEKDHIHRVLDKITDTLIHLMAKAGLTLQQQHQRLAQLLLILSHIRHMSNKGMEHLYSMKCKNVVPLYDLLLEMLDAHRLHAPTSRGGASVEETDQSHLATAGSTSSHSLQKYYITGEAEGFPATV
Chain of guinea pig Sigma Receptor, Non-selective Binding, SIGMAR1 (gene 100135589) (Q60492 whole entry, looked up): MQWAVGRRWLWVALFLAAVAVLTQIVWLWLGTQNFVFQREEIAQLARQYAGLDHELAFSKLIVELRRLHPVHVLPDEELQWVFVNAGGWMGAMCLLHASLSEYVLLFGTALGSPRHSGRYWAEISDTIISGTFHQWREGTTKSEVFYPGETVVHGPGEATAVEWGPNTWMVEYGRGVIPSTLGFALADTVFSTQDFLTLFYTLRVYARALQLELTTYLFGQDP

CCCCCCCCCCCCCCCCOS(=O)(=O)O
active: [1] 12.5 µM | [2] 3.03 µM | [3] 1.64 µM | [4] 19.6 µM | [5] 7.04 µM
inactive: [6] | [7] | [8] | [9]

NC(=O)NN=Cc1ccc([N+](=O)[O-])o1
inactive: [3] | [7] | [8]

O=c1[nH]cnc2c1ncn2[C@H]1CC[C@@H](CO)O1
inactive: [10] | [7] | [8]

CC[C@H](C)C(=O)O[C@H]1C[C@H](O)C=C2C=C[C@H](C)[C@H](CC[C@@H](O)C[C@@H](O)CC(=O)O)[C@H]21
active: [11] 15.5 µM
inactive: [7] | [8]

CCCCCCCC/C=C\CCCCCCCC(=O)OC[C@@H](O)[C@H]1OC[C@H](O)[C@H]1O
inactive: [1] | [7] | [8]

CCn1nc(C)c2c1C(=O)NCC(c1ccc(O)cc1)=N2
inactive: [12] | [13] | [14] | [3] | [10] | [15] | [7] | [8]

CCCCC(CC)C(=O)OCCOCCOCCOC(=O)C(CC)CCCC (stereo not drawn)
inactive: [16] | [12] | [4] | [5] | [6] | [7] | [8]

CCCC(CCC)C(=O)O
inactive: [5] | [7] | [8]

CCCOc1ccc(S(=O)(=O)N2CCN(CC)CC2)cc1-c1nc2c(CC)n(Cc3ccccn3)nc2c(=O)[nH]1
inactive: [17] | [7] | [8] | [9] | [18]

COS(C)(=O)=O
inactive: [5] | [7]

Cc1nccn1-c1ccc(Sc2cccc(C3(C(N)=O)CCOCC3)c2)cc1
active: [12] 19.7 µM | [14] 0.0243 µM | [7] 17.4 µM | [9] 4.07 µM | [18] 9.64 µM
inactive: [13] | [3] | [8]

CCCCCCCCN(C)C
active: [12] 1.88 µM | [17] 12.5 µM
inactive: [19] | [7] | [8]

O=C(O)c1cccc(C[C@@H]2COc3ccc(OCc4nc5cc(F)ccc5s4)cc3[C@@H]2O)c1
inactive: [4] | [5] | [7] | [8]

O=S(=O)(O)c1ccc(N=Nc2c(O)ccc3cc(S(=O)(=O)O)ccc23)cc1
inactive: [17] | [7] | [8] | [18]

OCCOCCOCCO
inactive: [20] | [4] | [5] | [6] | [7] | [8]
active: [1] 0.108 µM

CC(C)C(=O)Nc1ccc([N+](=O)[O-])c(C(F)(F)F)c1
inactive: [16] | [12] | [5] | [15] | [7] | [8] | [9]

CNC(C)=O
inactive: [4] | [7] | [8]

CC(C)CCCCCCOC(=O)C1CCCCC1C(=O)OCCCCCCC(C)C (stereo not drawn)
inactive: [16] | [5] | [7] | [8] | [9]

Cc1ncc([C@@H](CCCCCCc2ccc3c(n2)NCCC3)CC(=O)O)cn1
active: [12] 14.5 µM
inactive: [3] | [15] | [7] | [8] | [18]

C[C@]12C=CC(=O)C=C1CC[C@H]1[C@@H]3C[C@@H](O)[C@](O)(C(=O)CO)[C@@]3(C)C[C@H](O)[C@@]12F
active: [11] 0.0746 µM
inactive: [1] | [5] | [7] | [8]

c1ccc2cc3ccccc3cc2c1
inactive: [7] | [8] | [9] | [18]
active: [4] 6.95 µM

c1ccc(C(O[C@@H]2CCCN(CCc3ccc4c(c3)OCO4)C2)c2ccccc2)cc1
active: [12] 2.6 µM | [14] 0.943 µM | [10] 11.4 µM | [4] 4.2 µM | [5] 25 µM
inactive: [16] | [11] | [20] | [7] | [8]

c1ccc2c(c1)-c1cccc3c1c-2cc1ccccc13
active: [8] 77.5 µM
inactive: [3] | [5] | [7]

Cc1cccc(O)c1C
inactive: [3] | [5] | [15] | [7] | [8] | [9] | [18]

C=CCc1cc(S(=O)(=O)c2ccc(O)c(CC=C)c2)ccc1O
active: [11] 4.59 µM | [2] 4.5 µM | [13] 25 µM | [14] 13.2 µM | [3] 0.621 µM | [4] 6.96 µM | [5] 14.6 µM
inactive: [15] | [7] | [8]

CCN(CC)C(=S)SSC(=S)N(CC)CC
inactive: [14] | [6] | [9] | [18]
active: [1] 0.7 µM | [12] 25 µM | [4] 0.344 µM | [7] 92.5 µM | [8] 77.7 µM

Cc1ccc(S(=O)(=O)NC(=O)NN2CCCCCC2)cc1
inactive: [17] | [7] | [8]
